In PubChem BioAssay (NCI):
Values joined by “and” are separate entries in the source; they are usually repeats but may differ in a detail not shown here. Equal values may be shown once. The panel holds about 83,000 compounds, 20% with a hit somewhere; the sample as a whole holds those more often.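 A percent growth of 40 corresponds to 60% growth inhibition; 0 means no net growth; -100 means all cells died. Active threshold: below 10.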 Unmarked numbers belong to inactive results. Active and inactive are the calls of the source. Where a SMILES comes first, the peptide text is derived from it. The star is where a group is joined. Trt = c1ccc(C(c2ccccc2)(c2ccccc2)*)cc1; Cbz = O=C(OCc1ccccc1)*

Experiments:
Assay in all cases: NCI-60 one-dose screen, 48 h (100 = growth as untreated, 0 = no growth, -100 = all killed)
Conditions in all cases: 10 µM unless noted
SK-MEL-2 melanoma = test system: SK-MEL-2 melanoma
EKVX NSCLC = test system: EKVX NSCLC
SN12C renal = test system: SN12C renal
UO-31 renal = test system: UO-31 renal
TK-10 renal = test system: TK-10 renal
ACHN renal = test system: ACHN renal
CAKI-1 renal = test system: CAKI-1 renal
A498 renal = test system: A498 renal
CCRF-CEM leukemia = test system: CCRF-CEM leukemia
MOLT-4 leukemia = test system: MOLT-4 leukemia

Row | Compound | growth (SK-MEL-2 melanoma) | growth (EKVX NSCLC) | growth (SN12C renal) | growth (UO-31 renal) | growth (TK-10 renal) | growth (ACHN renal) | growth (CAKI-1 renal) | growth (A498 renal) | growth (CCRF-CEM leukemia) | growth (MOLT-4 leukemia)
1 | O=C(/C=C/C=C/c1ccccc1)c1ccco1 | 103% | 112% | 99.8% | 62.6% | 128% | 107% | 97.3% | 106% | 30.2% | –
2 | CN=C(N)N/N=C(\C)c1ccc2c(c1)Cc1cc(/C(C)=N/NC(N)=NC)ccc1-2 | -60.6% (active) | 6.23% (active) | -49.4% (active) | 6.24% (active) | -4.01% (active) | -49.9% (active) | 23.4% | -32.7% (active) | -3.32% (active) | -10.8% (active)
3 | O=C(Nc1ccccc1)Oc1c(Cl)c(Cl)c(Cl)c(Cl)c1Cl | 95.6% and 101% | 97.7% and 87.2% | 99.4% and 92.7% | 73.9% and 83.2% | 100% | 99.1% and 93.6% | 93.1% and 89.7% | 95.9% and 76.8% | 93.6% and 101% | 90.8% and 96.1%
4 | NC1=CC(=O)c2ccccc2C1=O | 88.6% | 95% | 85.5% | 71.1% | 125% | 79.9% | 91.9% | 90% | 85.4% | 94.3%
5 | COC(=O)C(CSC(c1ccccc1)(c1ccccc1)c1ccccc1)NC(=O)C(CC(N)=O)NC(=O)OCc1ccccc1 (stereo not drawn) (Cbz-Asn-Cys(Trt)-OMe; configuration not given here) | -23% (active) | 36.6% | 29.2% | 58.4% | 48.4% | 28.3% | 44.3% | 21.1% | 40.3% | 3.12% (active)
6 | NC(=O)/C=C/C(=O)c1c(Cl)cccc1Cl | -67.4% (active) | -36.4% (active) | -90.2% (active) | -86.4% (active) | -83.7% (active) | -76.3% (active) | -86.9% (active) | -58.4% (active) | -33.9% (active) | -26.3% (active)
